Laboratory results from PubChem BioAssay (NCI).
This is part of a sample that, as a whole, favours compounds with a hit. Of some 79,000 tested, about 15% had one in any assay. Values without a mark were called inactive. The source made the active and inactive calls. No stated cut-off is given here; in the data, active means growth inhibition above about 70%; inactive means the rest.

What was measured:
[1] = NCI Yeast Anticancer Drug Screen. Data for the rad50 strain (AID 155);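 further: 0% = growth of vehicle-only cultures of the same strain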; settings: S. cerevisiae rad50 strain growth inhibition, hits give high values
How it was run: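 Yeast carrying a defined DNA repair defect were exposed to test compounds, and growth was compared with vehicle-treated controls to give percent inhibition.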

[2] = NCI Yeast Anticancer Drug Screen. Data for the mec2-1 strain (AID 157); settings: S. cerevisiae mec2-1 strain, hits give high values
How it was run: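 Mutant yeast (mec2-1) grown with compound; growth inhibition relative to vehicle control reported.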

[3] = NCI Yeast Anticancer Drug Screen. Data for the sgs1 mgt1 strain (AID 161);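 further: 0% = growth of cultures given vehicle only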; settings: S. cerevisiae sgs1 mgt1 strain, hits give high values
How it was run: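 Growth of a repair-deficient yeast mutant was monitored after compound treatment and expressed as inhibition relative to vehicle-treated cultures.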

[4] = NCI Yeast Anticancer Drug Screen. Data for the cln2 rad14 strain (AID 165);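 further: 0% = growth equal to vehicle treated cultures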; settings: S. cerevisiae cln2 rad14 strain, hits give high values
How it was run: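 Readout is yeast growth inhibition versus vehicle-treated controls, using a strain with cln2 and rad14 alterations exposed to compound.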

[5] = NCI Yeast Anticancer Drug Screen. Data for the bub3 strain (AID 167); settings: S. cerevisiae bub3 mutant strain, hits give high values
How it was run: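 Compounds were applied to a genetically altered yeast strain carrying a cell-cycle control defect. Growth inhibition was scored against vehicle-treated controls.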

[6] = NCI Yeast Anticancer Drug Screen. Data for the mlh1 rad18 strain (AID 175); settings: S. cerevisiae mlh1 rad18 strain growth inhibition, hits give high values
How it was run: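 Genetically defined yeast (DNA repair-deficient) exposed to compounds; growth inhibition determined relative to vehicle.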

[7] = at 5.0 µM (retest, dose inferred, filed as 0.5)
[8] = at 50.0 µM (retest, dose inferred, filed as 5.0)

Compound	growth inhibition [1, 7] [%]	growth inhibition [1, 8]	growth inhibition [2, 7] [%]	growth inhibition [2, 8]	growth inhibition [3, 7] [%]	growth inhibition [3, 8]	growth inhibition [4, 7] [%]	growth inhibition [4, 8]	growth inhibition [5, 7] [%]	growth inhibition [5, 8]	growth inhibition [6, 7] [%]	growth inhibition [6, 8]
CC(=O)Oc1c(Br)cc(Br)cc1C(OC(C)=O)OC(C)=O	20	96% (active)	8	87% (active)	19	99% (active)	3	52%	6	99% (active)	-5	93% (active)
CC1=C(/C=C/C(C)=C/C(=O)O)C(C)(C)CCC1	2	67%	-2	47%	3	83% (active)	3	43%	4	64%	-36	64%
CCCCCCN(CCCCCC)CCCCCCCCCCCO	15	98% (active)	7	98% (active)	10	99% (active)	12	98% (active)	–	–	11	94% (active)
[O-][n+]1cccc2cccc(O)c21	2	61%	-1	16%	1	48%	-3	2%	1	20%	-12	49%
CC(=O)c1ccc2c(c1)sc1cc(C(C)=O)ccc12	30	98% (active)	15	98% (active)	8	99% (active)	9	97% (active)	15	99% (active)	23	98% (active)
COc1cccc(NC(=O)c2c(SC)n[nH]c2N)c1	26	99% (active)	38	98% (active)	35	99% (active)	30	75% (active)	43	99% (active)	11	91% (active)
CC(C)NC(=O)C(C)O (configuration not stated)	4	14%	1	2%	2	5%	2	3%	6	-2%	2	10%
